Screen size: about 360,000 compounds; about 11,000 (3.1%) were called active. A call without a number means that no potency is given here. Another 4% or so got no clear call; they are omitted. The sample holds actives, similar compounds and a random draw of the others, so the mix is not that of the screen. Calls follow the shape of the dose curve; as a rule, active = well fitted inhibition curve with a large enough effect; inconclusive = small, poorly fitted or top-dose-only effect; inactive = no such curve, though single readings can be large or run the other way.
biological target: Schistosoma mansoni thioredoxin glutathione reductase (TGR) (UniProt Q962Y6); test: qHTS Assay for the Inhibitors of Schistosoma Mansoni Peroxiredoxins; settings: purified TGR, DTNB reduction, TNB absorbance 405 nm; series mostly up to 114 µM; also: nearly all actives have a fitted effect of over 60% in size
Method in brief: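 Kinetic colorimetric format: TGR-catalysed, NADPH-driven DTNB reduction monitored via TNB absorbance. Enzyme dispensed at 20 nM; compound exposure 15 min at room temperature before reaction start.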
Potency is read from the fitted curve at half-maximal effect.

| SMILES | Potency | activity change, negative = inhibition |
| --- | --- | --- |
| COc1ccc(N2CCN(C(=O)CSCc3nc(-c4ccccc4Cl)oc3C)CC2)cc1 | inactive |  |
| Cc1cccc(N2C(=O)CC(SC(N)=Nc3ccccc3)C2=O)c1 (stereo not drawn) | inactive |  |
| O=C(Nc1nc(-c2ccco2)c(-c2ccco2)s1)c1ccco1 | 7.94 µM (active) |  |
| COc1ccccc1-c1cc2nc(C)c(CCC(=O)NC3CCCCC3)c(C)n2n1 | inactive |  |
| CCOc1ccccc1NC(=O)C1CCCN(S(=O)(=O)c2cn(C)cn2)C1 (stereo not drawn) | inactive |  |
| COC(=O)c1cccc(N2C(=O)C3C4C=CC(CC4)C3C2=O)c1 (stereo not drawn) | inactive |  |
| O=C(/C=C/c1ccc(F)cc1)NC(=S)NNC(=O)c1cccnc1 | inactive |  |
| CC(=O)c1nn(-c2ccc(OC(F)(F)F)cc2)nc1Nc1ccccc1 | inactive |  |
| COc1cc(OC)c(C(=O)OCC(=O)N2CC(=O)Nc3ccccc32)cc1OC | inactive |  |
| CC(=O)Nc1ccc(NC(=O)CN2CCCC(C)C2)c(Cl)c1 (stereo not drawn) |  | 9.99% [at 11.4 µM] (inactive) |
| Cc1ccc(C(=O)Nc2cc3c(cc2N2CCCC2)n(C)c(=O)c(=O)n3C)cc1 | inactive |  |
| O=C(NC1CCCCC1)c1ccc(Cn2c(SCc3ccccc3)nc3cccnc32)cc1 | inactive |  |
| COc1cccc(NC(=O)COC(=O)/C=C/c2ccco2)c1 | 31.6 µM (active) |  |
| CC(=O)Nc1ccc(S(=O)(=O)NCCc2ccccc2)cc1 | inactive |  |
| Cc1nc2ccccc2c(=O)n1-c1ccc(Cl)cc1Cl | inactive |  |
| Cc1cccc(NC(=O)CSc2nc3c([nH]c4ccccc43)c(=O)n2-c2cc(C)cc(C)c2)c1 | inactive |  |
| O=C(Cn1c(=O)n(Cc2cccs2)c(=O)c2cccnc21)Nc1ccc(F)cc1 | inactive |  |
| O=C(NC(=S)NC1CCSC1=O)c1ccccc1F (stereo not drawn) | inactive |  |
| COc1ccccc1N1CCN(c2ncnc3onc(-c4cccc(Cl)c4)c23)CC1 | inactive |  |
| O=C(CSc1ccccc1)Nc1ccc(C(=O)Nc2cccc(O)c2)cc1 | inactive |  |
| CCN(CC)c1nn2c(=O)c(C(=O)NCCc3ccccc3)cnc2s1 | inactive |  |

| SMILES | Potency | activity change, negative = inhibition |
| --- | --- | --- |
| CCOc1ccccc1NC(=O)CN1CCCN(Cc2cccc(Cl)c2)S1(=O)=O | inactive |  |
| CCC(=O)N1CCc2cc(Br)cc(S(=O)(=O)CCC(=O)NCCc3ccc(OC)c(OC)c3)c21 | inactive |  |
| O=C(Nc1ccc(Br)cc1)c1cc2nc(-c3ccccc3)cc(-c3ccccc3)n2n1 | inactive |  |
| C=CCNC(=O)CSc1nc2scc(-c3ccco3)c2c(=O)n1CC=C | 39.8 µM (active) |  |
| Cc1occc1C(=O)N1CCCc2ccccc21 | 44.7 µM (active) |  |
| Cc1cc(C)cc(C(=O)NC2C(=O)N3C(C(=O)O)=C(CSc4nnc(C)s4)CSC23)c1 (stereo not drawn) | 5.01 µM (active) |  |
| CCC(=O)N1CCc2cc(S(=O)(=O)NC(Cc3ccccc3)C(=O)NCc3ccc(C)cc3)ccc21 (stereo not drawn) | inactive |  |
| Cc1cccc(NC(=O)Cn2c(=O)n(CCC(C)C)c(=O)c3cccnc32)c1 | inactive |  |
| CC(C)CC(=O)NCC(c1ccc2c(c1)OCO2)N1CCN(c2ccc(F)cc2)CC1 (stereo not drawn) | inactive |  |
| C=CCc1c(C)nc2cc(-c3ccccc3)[nH]n2c1=O | inactive |  |
| O=C(c1ccccc1F)N1CCC(c2nc3c(nnn3Cc3cccc(F)c3)c(=O)[nH]2)CC1 | inactive |  |
| CCOC(=O)c1ccc(CN(Cc2ccccc2)S(=O)(=O)c2ccc(Cl)cc2)cc1 | inactive |  |
| O=C(Nc1ncc2c(n1)-c1ccccc1OC2)c1ccc(Cl)cc1 | inactive |  |
| C=CCn1c(SCC(=O)/C(C#N)=C(\C)N)nc2sc(C)c(C)c2c1=O | inactive |  |
| COc1cc(C(=O)NC(=S)NCc2ccco2)cc(OC)c1OC | inactive |  |
| O=C(NC1CCCC1)c1cc(-c2ccccc2)on1 | inactive |  |
| C(=N\Nc1ccc2ccccc2n1)/c1ccc2c(c1)OCO2 | inactive |  |
| Cc1nc2ccc(S(=O)(=O)N(CC(=O)Nc3ccc(F)cc3)Cc3ccccc3)cc2s1 | inactive |  |
| Cc1ccc(CNC(=O)CCc2c(C)nn(-c3ccc(N4CCCC4)nn3)c2C)cc1 | inactive |  |
| O=C(O)CC1=C(Nc2ccccc2)C(=O)N(c2ccccc2)C1c1ccc(Cl)cc1 (stereo not drawn) | 39.8 µM (active) |  |
| CCCn1nc(C(=O)N2CCCc3ccccc32)c2ccccc2c1=O | inactive |  |

| SMILES | Potency | activity change, negative = inhibition |
| --- | --- | --- |
| O=C(CSc1nnc(-c2ccco2)o1)NCC(=O)c1ccccc1 | 44.7 µM (active) |  |
| CCN1C(=O)[C@@H]2[C@@H](c3ccc(-c4ccc(OC)cc4)c(OC)c3)N3CCC[C@@]3(C(=O)OC)[C@@H]2C1=O | inactive |  |
| Cc1ccc(NC(=O)CCC(=O)c2ccc(Br)cc2)cc1 | inactive |  |
| CCc1ccc(CNCc2c(C(=O)O)n(Cc3ccc(F)cc3Cl)c3cc(OC)ccc23)cc1 | inactive |  |
| C=C(C)CNC(=S)Nc1ccc(S(=O)(=O)Nc2cnc3ccccc3n2)cc1 | 11.2 µM (active) |  |
| Cc1ccc(CN2CCCn3nc(C(=O)NCc4ccccc4Cl)cc3C2=O)cc1 | inactive |  |
| COc1ccccc1CNc1nccn(-c2ccc(F)cc2)c1=O | inactive |  |
| Cc1ccc(CCNC(=O)c2ccc3c(c2)N(Cc2cc(C)ccc2C)C(=O)c2ccccc2S3=O)cc1 (stereo not drawn) | inactive |  |
| O=C(CSc1nnc(-c2c[nH]c3ccccc23)o1)c1ccccc1 | inactive |  |
| COC(=O)c1cc(S(=O)(=O)N2CCN(c3cc(Cl)ccc3C)CC2)c[nH]1 | inactive |  |
| CCc1ccc(NC(=O)CN2C(=O)C(c3ccccc3)=NC23CCCCCC3)cc1 | inactive |  |
| CCOc1ccccc1CNCc1c(C(=O)O)c(C)n(Cc2ccc(C)cc2)c1C | inactive |  |
| NS(=O)(=O)c1cccc(NC(=O)COC(=O)/C=C/c2ccco2)c1 | 6.31 µM (active) |  |
| Cc1cccc(OCCSc2nc3ccccc3n2CC(=O)N2CCCCC2)c1C | inactive |  |
| COc1ccc(NC(=O)Cn2c(=O)n(Cc3ccc(C(=O)NCc4ccccc4Cl)cc3)c(=O)c3ccccc32)cc1 | inactive |  |
| Oc1ccc2ccccc2c1N=Nc1nccs1 | 17.8 µM (active) |  |
| CCN1CC=C2C(C#N)=C(N)C(C#N)(C#N)[C@H](c3ccoc3)[C@H]2C1 | inactive |  |
| NC(=O)C1CCN(C(=O)c2cccc(NC(=O)c3nsc4ccccc34)c2)CC1 | inactive |  |
| CC1CCCN(Cc2nc3c(c(=O)n(C)c(=O)n3C)n2CC(=O)c2ccccc2)C1 (stereo not drawn) | inactive |  |
| Cc1ccc(/C=C/C(=O)Nc2ccc([N+](=O)[O-])c(NC(=O)/C=C/c3ccc(C)o3)c2)o1 | 22.4 µM (active) |  |
| O=C(/C=C\NCC(=O)c1ccccc1)c1ccccc1 | 28.2 µM (active) |  |

Reference: PubChem BioAssay AID485364 (National Center for Advancing Translational Sciences (NCATS), 2010)
